The list is not random: actives were taken first. Their share in the collection is about 12%.
HCV inh – qHTS Assay for Inhibitors of Hepatitis C Virus (HCV); Huh7.5.1 HCVcc-Cre infection, luciferase reporter, 44 h; Potency, µM (series often up to 41.8 µM), inactives show top-dose activity change, negative = inhibition, most hits filed as inhibitors; 340,000 compounds, 3.4% hits; note: % is set by controls: 0 for no effect and ±100 for the full control effect
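Seed cells (1,000/well) for 4 h; treat with compound and infect with HCVcc-Cre, moi about 0.5. Incubate 44 h, then detect luciferase activity.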
Pf growth 96h – Primary qHTS for delayed death inhibitors of the malarial parasite plastid, 96 hour incubation; P. falciparum luciferase reporter growth, 96 h; Potency, µM (doses to about 28.7 µM), for inactives: at the highest dose activity change, negative = inhibition, hits mostly inhibitors; 320,000 compounds, 6.9% hits; note: % is set by controls: 0 for no effect and ±100 for the full control effect
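96 h incubation, 37 C, 5% CO2, of luciferase-reporter P. falciparum-infected RBCs (2% hematocrit, 0.05% parasitemia final) with test compounds; endpoint luminescence.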
Pf growth 48h – Primary qHTS for delayed death inhibitors of the malarial parasite plastid, 48 hour incubation; P. falciparum luciferase growth in erythrocytes, 48 h; Potency, µM (titrated, usually from 28.7 µM), without a hit: at the highest dose activity change, negative = inhibition, hits mostly inhibitors; 310,000 compounds, 5.9% hits; AID 504832, 2011; note: % is set by controls: 0 for no effect and ±100 for the full control effect
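Erythrocytes infected with P. falciparum carrying an integrated firefly luciferase reporter (2% hematocrit, 0.1% parasitemia final) were exposed to compounds in RPMI 1640 with 0.5% Albumax at 37 C, 5% CO2. Growth inhibition was scored as reduced luminescence.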
SARS PLpro yeast – qHTS of Yeast-based Assay for SARS-CoV PLP. S. cerevisiae expressing SARS-CoV PLpro, growth rescue. Potency, µM (highest dose often 32.9 µM), inactives show at the highest dose activity, positive = growth rescue, usual class: activators. 330,000 compounds, 0.19% hits. AID 485353, 2010; calls by dose curve; note: 0% is about no effect; nearly all actives have a fitted effect of over 55% in size
AMA1-RON2 inh – qHTS for Inhibitors of AMA1-RON; Towards Development of Antimalarial Drug Lead: Primary Screen; Plasmodium falciparum AMA1 (3D7) - RON2 peptide interaction; AlphaScreen AMA1-biotinylated RON2 peptide binding; Potency, µM (series often up to 58.2 µM), without a hit: at the top dose activity change, negative = inhibition, usual class: inhibitors; 360,000 compounds, 0.2% hits; AID 720542, 2013;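 note: 0% = vehicle wells and -100% = peptide control; nearly all actives have a fitted effect of over 45% in size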
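AMA1 (3D7) with his tag at 25 nM final met compounds first, then biotinylated RON2 peptide at 25 nM; detection used donor plus acceptor beads, 10 µg/mL apiece, read by AlphaScreen after 30 min at room temperature.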
NS1 function inh – qHTS Assay for Inhibitors of Influenza NS1 Protein Function; 270,000 compounds, 0.4% hits; Potency, µM (doses to about 46.1 µM), without a hit: at the highest dose activity, positive = more growth; calls by dose curve; note: actives are rising curves; nearly all actives have a fitted effect of over 50% in size
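In this qHTS, NS1 from influenza A is expressed in budding yeast, where it slows growth. Cells are switched from glucose to 2% galactose medium (pH 6.0, -URA), treated with compound, and growth recovery is read at OD600.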
The depositor's hits bear a star; ? = inconclusive; nt = no result shown. Unless noted, calls come from the whole dose curve; as a rule, active = well fitted curve in the direction sought with a large enough effect; inconclusive = small, poorly fitted or top-dose-only effect, or another doubt; inactive = no such curve, though single readings can be large; an effect the other way counts as inactive or inconclusive. Potency is the fitted concentration of half-maximal effect.

SMILES	HCV inh	Pf growth 96h	Pf growth 48h	SARS PLpro yeast	AMA1-RON2 inh	NS1 function inh
CN(C)c1ccc(C(=O)N2CCCC(N3CCN(Cc4ccc5c(c4)OCO5)CC3)C2)cc1 (configuration not stated)	nt	?	-15.3%	-1.6%	-16.0%	-3.7%
O=C(c1ccc(N2CCN(C(=O)c3cccc(F)c3)CC2)cc1)c1cccc(F)c1	?	?	13.1µM*	-1.1%	21.2%	-36.6%
CC(C)N=C(NS(=O)(=O)NC(=O)c1ccccc1)c1ccccc1	24.5%	28.0%	15.4%	1.7%	8.5%	nt
Cc1ccc(C2=C(CC(=O)O)C(=O)CC2)cc1	16.4%	4.65µM*	22.2%	-8.4%	-5.7%	5.2%
COc1ccc(OC)c(-c2nc3cc4ccccc4cc3nc2-c2ccccc2)c1	?	?	?	-4.1%	7.2%	10.7%
COc1ccc(OCC(=O)N/N=C(\C)c2ccc(-n3ccnc3)cc2)cc1	26.2%	-23.4%	11.2%	-3.8%	0.0%	8.3%
Cc1cc(C)c(C)c(N=Nc2nc3ccccc3n2C)c1C	?	15.4%	-79.9%	-51.0%	11.2µM*	-22.0%
O=C(O)C(Oc1ccc2ccccc2c1)c1ccccc1 (configuration not stated)	2.4%	nt	nt	nt	-11.1%	nt
CN1CCN(C(=O)C(=O)c2cn(CC(=O)N3CCOCC3)c3ccccc23)CC1	nt	nt	nt	nt	-5.3%	nt
Cc1ccc(NS(=O)(=O)c2ccc(C(=O)NC3CCN(Cc4ccccc4)CC3)cc2)cc1	?	nt	nt	-2.1%	-13.1%	nt
Cc1nnc(SCC(=O)N(C)CC(=O)Nc2ccc(F)cc2)n1Cc1ccccc1	-2.5%	-29.6%	9.28µM*	-0.3%	1.4%	nt
Cc1nc2c(-c3ccccc3)c(C)[nH]n2c(=O)c1Cc1ccccc1	10µM*	5.6%	10.4µM*	0.5%	78.4%	-0.2%
c1ccc(Cn2c(SCc3cn4cccnc4n3)nnc2-c2ccco2)cc1	26.6%	11.7µM*	27.1%	-8.5%	-20.7%	-8.2%
C[C@H](CC(=O)O)C(C(=O)O)C(=O)O	nt	nt	nt	nt	nt	-0.7%
COc1ccc(S(=O)(=O)N2CCOC2CNC(=O)C(=O)NCc2ccc3c(c2)OCO3)cc1 (configuration not stated)	?	nt	nt	nt	-5.9%	nt
COc1ccc(-n2cc(C(=O)O)c(=O)cc2C)cc1	28.9%	0.1%	18.9%	-1.6%	-11.0%	nt
O=C(Nc1cccc2cccnc12)c1csc([C@@H]2O[C@H](CO)[C@H](O)[C@H](O)[C@H]2O)n1	nt	nt	nt	nt	117.5%	nt
COc1ccc(NC(=O)c2cc(S(=O)(=O)N3CCc4ccccc43)cn2C)cc1	-16.5%	-10.3%	9.28µM*	7.0%	-10.7%	0.1%
CCC1=Nc2cc(C(=O)N3CCCCC3)ccc2Sc2ccc(C)cc21	-26.0%	3.4%	?	0.2%	-11.1%	-8.6%
OC1CCN(c2cc(-c3ccccc3)nc3cc(-c4ccc(F)cc4)nn23)CC1	-29.5%	20.3%	?	-2.1%	3.8%	-2.4%
O=C(NC(=S)Nc1nc(-c2cccc([N+](=O)[O-])c2)cs1)c1cc(Cl)ccc1Cl	?	35.5%	?	0.0%	5.0%	5.3%
COc1cccc(C(=O)COC(=O)C2CC3CCCC(C2)C3=O)c1 (configuration not stated)	3.5%	25.7%	-9.5%	-1.6%	0.0%	nt
COc1cc(-c2nc(-c3ccccc3)c(-c3cc([N+](=O)[O-])ccc3C)[nH]2)cc(OC)c1OC	12.6µM*	?	2.62µM*	4.4%	-27.7%	?
O=[N+]([O-])c1ccc(/C=N/NS(=O)(=O)c2ccc(Cl)cc2)o1	7.2%	0.3%	16.9%	-65.4%	-1.8%	-47.6%
C=CCn1c(-c2sc3nc(C)cc(C)c3c2N)n[nH]c1=S	3.3%	67.1%	18.7%	0.3%	85.5%	4.3%
SMILES	HCV inh	Pf growth 96h	Pf growth 48h	SARS PLpro yeast	AMA1-RON2 inh	NS1 function inh
COc1ccccc1NS(=O)(=O)c1cc(NC(=O)C2CCCO2)ccc1C (configuration not stated)	15.2%	nt	nt	0.6%	-3.3%	nt
O=C(CCc1nnc2ccc(NCc3ccco3)nn12)N1CCN(c2ccccc2F)CC1	-5.5%	9.28µM*	-5.0%	0.3%	-3.4%	10.3%
CC(C)(C)c1ccc(C(=O)N2CCN(C(=O)C3CCCCC3)CC2)cc1	-5.5%	10.4µM*	?	11.0%	5.4%	-24.0%
Cc1cccc2c1ncc1c(=O)n(-c3ccccc3)[nH]c12	7.8%	?	-11.2%	0.2%	-5.5%	2.2%
CCN(Cc1ccncc1)Cc1ccc(OC)cc1OC	5.1%	-17.7%	-1.6%	6.2%	0.0%	5.3%
C=CCN(Cc1ccc(Cl)s1)C(=O)c1cc(S(=O)(=O)N2CCOCC2)ccc1F	9.2%	?	13.1µM*	-2.0%	0.0%	nt
CN(C)CC/C=C1\c2cc(F)ccc2CSc2ccccc21	?	?	13.1µM*	-4.3%	-1.6%	-5.7%
FC(F)(F)c1ccc(Cl)c(N/N=C/c2ccc(N3CCOCC3)s2)c1	0.7%	7.38µM*	?	-21.8%	-25.7%	?
CN1CCN(c2ccc(S(=O)(=O)N3CCCCC3)cc2NC(=O)/C=C/c2ccc(Cl)c([N+](=O)[O-])c2)CC1	?	5.86µM*	2.94µM*	-2.7%	-15.1%	nt
COc1ccccc1CNS(=O)(=O)N(C)C	16.8%	3.3%	17.3%	0.7%	-5.5%	5.0%
O=C(O)CCCCCNC(=O)OCC1c2ccccc2-c2ccccc21	?	?	-13.0%	-0.5%	-2.5%	1.8%
CN(C)C(=O)c1ccc(NC(=O)c2cccc(S(=O)(=O)N3CCN(Cc4ccccc4)CC3)c2)cc1	?	nt	nt	nt	24.1%	nt
Cc1ccc(-c2nc3cc(Br)cnc3nc2-c2ccc(C)cc2)cc1	12.6µM*	14.7µM*	?	0.9%	-12.7%	nt
O=C(C[n+]1ccccc1)Nc1cc(C(F)(F)F)ccc1Cl	-1.4%	31.2%	-0.5%	4.5%	7.2%	20.1%

Screens (PubChem)
